Sampled rows, rich in hits. Any-hit rate of the full collection: about 28%.
CYP2C19 inhib: human CYP2C19 inhibition. P33261. CYP2C19 Supersomes, luciferin-H EGE luminescence, 30 min. inhibition, % at 5 µM. 96,000 compounds, 21% hits;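 active = CYP2C19 inhibition above a set limit at 5 µM in the primary screen, cut at about 50% in these data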
Target sequence (P33261 whole entry, looked up): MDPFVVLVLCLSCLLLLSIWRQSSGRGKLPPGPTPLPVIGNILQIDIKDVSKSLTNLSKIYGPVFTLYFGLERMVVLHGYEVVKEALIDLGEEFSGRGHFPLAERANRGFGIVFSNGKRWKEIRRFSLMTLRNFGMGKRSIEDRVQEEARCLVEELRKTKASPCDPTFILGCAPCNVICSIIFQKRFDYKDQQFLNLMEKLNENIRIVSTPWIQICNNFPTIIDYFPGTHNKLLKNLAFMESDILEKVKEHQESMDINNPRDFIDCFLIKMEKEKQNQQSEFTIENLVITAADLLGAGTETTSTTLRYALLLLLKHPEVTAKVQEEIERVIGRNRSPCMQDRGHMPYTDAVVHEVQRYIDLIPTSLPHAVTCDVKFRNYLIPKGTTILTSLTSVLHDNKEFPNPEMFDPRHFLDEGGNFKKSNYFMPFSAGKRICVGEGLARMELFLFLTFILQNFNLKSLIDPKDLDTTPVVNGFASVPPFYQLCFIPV
CYP2C19 act: increases human CYP2C19 enzyme activity. P33261. recombinant CYP2C19, luciferin-H EGE luminescence; hits give high values; 0 = fully inhibited enzyme, 1 = untreated enzyme. activation factor at 5 µM. 96,000 tested, under 10 active. AID 1025;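 active = activation factor of at least 2 at 5 µM in the primary screen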
CYP2C9 inhib: blocks human cytochrome P450 2C9. P11712. CYP2C9 Supersomes, luciferin-H conversion, luminescence. inhibition, % at 5 µM. 96,000 compounds, 20% hits;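 active = blocking of liver enzyme CYP2C9 beyond about 50% at 5 µM, limit read from the data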
PLK1 PBD inh: Plk1 (human) PBD binding inhibition | Plk1 PBD phosphopeptide binding, fluorescence polarization | inhibition, %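 (tested at about 20 µM)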 | P53350 | AID 693 | 97,000 compounds, 0.13% hits; in the data active = inhibition above about 34%, passing the limit was not always enough
CYP2C9 act: CYP2C9 (human) activation. activation factor at 5 µM. recombinant CYP2C9, luciferin-H conversion, luminescence; hits give high values; factor 1 = untreated enzyme, 0 = blocked. P11712. 96,000 compounds, 1.4% hits;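 active = activation factor of 2 or more for CYP2C9 at a 5 µM dose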
PLK1 kinase inh: PLK1 (human) kinase inhibition; P53350; recombinant PLK1 kinase, TR-FRET peptide phosphorylation; inhibition, % at 10 µM; 97,000 compounds, 0.53% hits; AID 619;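 active = inhibition of 50% or more in the single-concentration screen; inactive = inhibition below 50%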
Of the large screens only hits and unclear results are named; the others gave an inactive call.

CC(C)(C)C(=O)c1no[n+]([O-])c1/C(=N/O)C(C)(C)C	CYP2C19 inhib 59.4
CCCc1nc2oc(C(=O)OCC)c(N)c2c2c1COC(C)(C)C2	none
O=C(Nc1ccc(Cc2ccncc2)cc1)C1CCC(N2C(=O)C3CC=CCC3C2=O)CC1 (centres undefined)	CYP2C19 inhib 58, CYP2C9 inhib 67
CCOC(=O)c1cnc(SCC(=O)Nc2sc(C)c(C)c2C#N)nc1N	CYP2C9 inhib 62
Cc1ccccc1S(=O)(=O)c1c(C)cc(C)n(CC(C)C)c1=O	CYP2C19 inhib 82, CYP2C9 inhib 81
CN(c1ccc(C(=O)NCc2cccnc2)cc1)S(C)(=O)=O	none (no result: CYP2C19 inhib, CYP2C19 act, CYP2C9 inhib, CYP2C9 act)
COCCn1c(N)c(C(=O)OCc2ccccc2)c2nc3ccccc3nc21	CYP2C9 inhib 62
COc1ccccc1N1CCN(C(=O)c2sc3nc(-c4ccc(F)cc4)cn3c2C)CC1	CYP2C9 inhib 50 (no result: PLK1 PBD inh, PLK1 kinase inh)
C/C(Cl)=C/Cn1c(=O)c2c(nc(Br)n2Cc2ccccc2)n(C)c1=O	none
Cc1cccc(C)c1NC(=O)C(c1ccc(Cl)cc1Cl)N1CCCCC1 (centres undefined)	none
O=C(Oc1ccc2c(-c3ccccc3)cc(=O)oc2c1)C1CCCCC1	none
Cc1ccn2c(C(=O)N/N=C\c3cccs3)c(C)nc2c1	CYP2C9 inhib 52
OCCNc1cc(-n2nc(-c3ccccc3)cc2-c2ccccc2)ncn1	none
CC12CCC(C(=O)NCc3ccco3)(OC1=O)C2(C)C (centres undefined)	none
NCCc1nnc(SCC(N)=O)o1	none
Cc1ccc(CNC(=O)c2cc3c(=O)n4ccccc4nc3n(Cc3ccco3)c2=N)cc1	CYP2C9 inhib 56 (no result: PLK1 PBD inh, PLK1 kinase inh)
O=C(NC(Cc1ccccc1)C(=O)OCC(=O)N1CCc2ccccc21)c1ccco1 (centres undefined)	none (no result: PLK1 PBD inh, PLK1 kinase inh)
Cc1cc(=O)oc2cc(OCC3CC(c4ccccc4)=NO3)ccc12 (centres undefined)	CYP2C9 inhib 51
CCn1cc(C(=O)NCCCOC)c(=O)c2cc(S(=O)(=O)N(C)C)ccc21	none (no result: CYP2C19 inhib, CYP2C19 act, CYP2C9 inhib, CYP2C9 act)
COC(=O)c1cc(Br)c(=O)n(CC(C)C)c1	none
COC(=O)c1cc(NCc2ccccc2F)ccc1N1CCOCC1	CYP2C19 inhib 87, CYP2C9 inhib 55
Cc1ccc(NC(=O)NCCc2ccc(S(N)(=O)=O)cc2)cc1	none
COc1ccc(C(=O)c2coc3ccc(O)c(CN4CCCCC4)c23)cc1	none
Cn1nccc1C(=O)NC(=S)Nc1sc2c(c1C#N)CCCCC2	none
COc1ccccc1N(CC(=O)NCc1cccnc1)S(C)(=O)=O	none
CCSc1nnc(NC(=O)CSc2ncccn2)s1	none
CCOC(=O)c1cn(-c2ccccc2)nc1-c1ccncc1	CYP2C19 inhib 91, CYP2C9 inhib 82
CC(Sc1nnc(-c2ccc(Cl)cc2)n1C)C(N)=O (centres undefined)	none
CCOC(=O)c1c(C)oc2ccc(OC(=O)N3CCOCC3)cc12	none (no result: PLK1 PBD inh, PLK1 kinase inh)
O=C(O)c1ccc(CNc2ccccc2C(=O)O)cc1	none
CC(Sc1nc(N(C)C)nc(N2CCOCC2)n1)C(=O)Nc1ccccc1 (centres undefined)	CYP2C19 inhib 93, CYP2C9 inhib 92
COC(=O)c1ccc(NC(=O)c2ccccc2N(C)S(=O)(=O)c2ccccc2)cc1	none
CCOC(=O)c1ccc(CSc2nnc(-c3ccncc3)n2N)cc1	CYP2C19 inhib 68
CC(c1ccccc1)C1C(C#N)=C(N)SC(N)=C1C#N (centres undefined)	CYP2C19 inhib 93
COc1cc(C2C=C(C34CC5CC(CC(C5)C3)C4)NC(=S)N2)cc(OC)c1OC (centres undefined)	CYP2C9 inhib 54
COc1ccc(N2C(=O)C3CCCN3C2c2cccc(OC)c2OC)cc1 (centres undefined)	none

Screening results (PubChem)
